Experimental data from the supplement of paper PMC11732987, “Enantioselective OTUD7B fragment discovery through chemoproteomics screening and high-throughput optimisation” (Communications Chemistry, 2025).

Assays:
Test in all cases: log2 ratio of Biotin-Ahx-Ub-VS probe labelling (fragment/DMSO); higher = less target engagement (more negative = stronger competition), active = hit call of the paper (q ≤ 0.05, log2 ratio ≤ -1)
Conditions in all cases: compound concentration: 200 uM; treatment time: 3 h
[1] = target: T1, USP42 (UniProt Q9H9J4)
T1 sequence (whole entry): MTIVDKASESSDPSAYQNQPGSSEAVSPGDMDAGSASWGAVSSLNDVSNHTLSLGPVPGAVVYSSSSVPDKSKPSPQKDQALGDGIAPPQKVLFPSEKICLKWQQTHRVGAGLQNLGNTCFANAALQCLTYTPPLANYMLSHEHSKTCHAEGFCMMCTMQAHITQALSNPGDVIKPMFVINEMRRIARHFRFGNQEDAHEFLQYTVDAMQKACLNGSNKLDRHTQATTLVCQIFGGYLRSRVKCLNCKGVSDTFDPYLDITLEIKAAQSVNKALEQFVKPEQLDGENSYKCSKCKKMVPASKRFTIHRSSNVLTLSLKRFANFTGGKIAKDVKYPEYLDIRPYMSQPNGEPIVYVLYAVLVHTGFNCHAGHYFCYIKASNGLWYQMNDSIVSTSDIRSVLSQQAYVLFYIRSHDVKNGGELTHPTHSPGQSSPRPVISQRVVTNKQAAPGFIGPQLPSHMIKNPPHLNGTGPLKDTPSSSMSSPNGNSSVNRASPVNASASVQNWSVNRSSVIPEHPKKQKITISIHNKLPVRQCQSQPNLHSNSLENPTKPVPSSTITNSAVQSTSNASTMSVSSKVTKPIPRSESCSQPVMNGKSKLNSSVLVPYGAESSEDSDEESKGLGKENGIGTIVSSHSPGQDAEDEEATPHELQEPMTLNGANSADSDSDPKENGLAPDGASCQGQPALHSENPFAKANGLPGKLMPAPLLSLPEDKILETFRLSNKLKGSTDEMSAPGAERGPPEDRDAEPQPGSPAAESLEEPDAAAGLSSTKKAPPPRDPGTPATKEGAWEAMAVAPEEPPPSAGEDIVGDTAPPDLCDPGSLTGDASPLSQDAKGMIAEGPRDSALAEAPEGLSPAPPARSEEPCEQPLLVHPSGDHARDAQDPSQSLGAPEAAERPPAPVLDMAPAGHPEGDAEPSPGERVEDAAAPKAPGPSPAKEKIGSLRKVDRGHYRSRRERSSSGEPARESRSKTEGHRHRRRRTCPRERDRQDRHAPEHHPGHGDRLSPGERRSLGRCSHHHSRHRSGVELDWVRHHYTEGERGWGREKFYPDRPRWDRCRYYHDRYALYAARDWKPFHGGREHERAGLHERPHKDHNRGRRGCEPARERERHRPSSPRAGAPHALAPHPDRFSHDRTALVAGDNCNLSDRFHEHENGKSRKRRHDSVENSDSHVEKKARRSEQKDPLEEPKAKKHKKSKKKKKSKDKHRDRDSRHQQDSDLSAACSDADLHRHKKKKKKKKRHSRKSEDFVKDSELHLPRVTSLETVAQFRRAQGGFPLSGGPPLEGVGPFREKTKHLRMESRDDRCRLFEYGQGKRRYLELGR
How it was run: (§1)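 Labelled DUBs from HEK293T lysate were NeutrAvidin-enriched, digested with LysC and trypsin, and run by diaPASEF LC-MS/MS. Before that, each 495 µg sample in Tris/CHAPS/IGEPAL buffer with protease inhibitors was treated in triplicate with fragment at 200 µM or vehicle for 3 h, then with Biotin-Ahx-Ub-VS at 0.5 µM final for 1 h. Values are average log2 ratios of fragment over vehicle by unpaired t-test, based on global-median-normalised Spectronaut label-free quantities from proteins with ≥2 unique peptides.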

[2] = target: USP46 (UniProt P62068)
How it was run: as §1

[3] = target: T2, USP47 (UniProt Q96K76)
T2 sequence (whole entry): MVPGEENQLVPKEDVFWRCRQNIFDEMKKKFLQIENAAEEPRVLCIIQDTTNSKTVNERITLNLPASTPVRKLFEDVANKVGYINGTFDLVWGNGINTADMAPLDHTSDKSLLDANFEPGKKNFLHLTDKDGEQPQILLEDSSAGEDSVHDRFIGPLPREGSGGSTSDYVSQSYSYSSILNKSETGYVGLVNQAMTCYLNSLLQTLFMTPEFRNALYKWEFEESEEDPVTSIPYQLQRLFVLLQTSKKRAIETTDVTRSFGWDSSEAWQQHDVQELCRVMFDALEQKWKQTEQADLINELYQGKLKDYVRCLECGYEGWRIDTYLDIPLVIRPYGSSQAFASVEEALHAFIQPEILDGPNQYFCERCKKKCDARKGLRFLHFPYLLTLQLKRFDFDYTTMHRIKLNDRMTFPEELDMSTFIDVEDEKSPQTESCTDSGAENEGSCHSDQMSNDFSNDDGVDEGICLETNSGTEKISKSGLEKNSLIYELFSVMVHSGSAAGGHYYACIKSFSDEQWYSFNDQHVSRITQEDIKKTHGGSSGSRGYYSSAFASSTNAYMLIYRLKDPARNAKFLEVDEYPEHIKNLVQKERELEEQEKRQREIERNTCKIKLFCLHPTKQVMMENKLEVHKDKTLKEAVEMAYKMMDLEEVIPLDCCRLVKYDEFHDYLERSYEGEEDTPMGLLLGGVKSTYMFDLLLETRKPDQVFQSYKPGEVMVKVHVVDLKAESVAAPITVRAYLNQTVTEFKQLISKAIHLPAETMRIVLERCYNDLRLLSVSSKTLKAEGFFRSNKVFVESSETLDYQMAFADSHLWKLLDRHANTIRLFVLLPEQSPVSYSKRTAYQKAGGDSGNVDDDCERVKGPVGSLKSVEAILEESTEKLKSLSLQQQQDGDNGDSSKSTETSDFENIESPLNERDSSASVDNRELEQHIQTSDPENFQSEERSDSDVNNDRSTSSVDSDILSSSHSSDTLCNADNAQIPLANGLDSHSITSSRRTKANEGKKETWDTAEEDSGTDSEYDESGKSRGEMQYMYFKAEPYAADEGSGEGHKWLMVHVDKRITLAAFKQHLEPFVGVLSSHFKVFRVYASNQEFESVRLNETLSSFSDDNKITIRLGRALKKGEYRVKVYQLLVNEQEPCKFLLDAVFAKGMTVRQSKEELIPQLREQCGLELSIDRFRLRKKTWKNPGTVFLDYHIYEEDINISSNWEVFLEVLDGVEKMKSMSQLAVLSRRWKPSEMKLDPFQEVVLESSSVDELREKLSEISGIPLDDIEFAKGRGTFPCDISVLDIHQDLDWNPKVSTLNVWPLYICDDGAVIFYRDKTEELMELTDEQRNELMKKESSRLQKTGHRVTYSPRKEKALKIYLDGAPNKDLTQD
How it was run: as §1

[4] = target: T3, USP48 (UniProt Q86UV5)
T3 sequence (whole entry): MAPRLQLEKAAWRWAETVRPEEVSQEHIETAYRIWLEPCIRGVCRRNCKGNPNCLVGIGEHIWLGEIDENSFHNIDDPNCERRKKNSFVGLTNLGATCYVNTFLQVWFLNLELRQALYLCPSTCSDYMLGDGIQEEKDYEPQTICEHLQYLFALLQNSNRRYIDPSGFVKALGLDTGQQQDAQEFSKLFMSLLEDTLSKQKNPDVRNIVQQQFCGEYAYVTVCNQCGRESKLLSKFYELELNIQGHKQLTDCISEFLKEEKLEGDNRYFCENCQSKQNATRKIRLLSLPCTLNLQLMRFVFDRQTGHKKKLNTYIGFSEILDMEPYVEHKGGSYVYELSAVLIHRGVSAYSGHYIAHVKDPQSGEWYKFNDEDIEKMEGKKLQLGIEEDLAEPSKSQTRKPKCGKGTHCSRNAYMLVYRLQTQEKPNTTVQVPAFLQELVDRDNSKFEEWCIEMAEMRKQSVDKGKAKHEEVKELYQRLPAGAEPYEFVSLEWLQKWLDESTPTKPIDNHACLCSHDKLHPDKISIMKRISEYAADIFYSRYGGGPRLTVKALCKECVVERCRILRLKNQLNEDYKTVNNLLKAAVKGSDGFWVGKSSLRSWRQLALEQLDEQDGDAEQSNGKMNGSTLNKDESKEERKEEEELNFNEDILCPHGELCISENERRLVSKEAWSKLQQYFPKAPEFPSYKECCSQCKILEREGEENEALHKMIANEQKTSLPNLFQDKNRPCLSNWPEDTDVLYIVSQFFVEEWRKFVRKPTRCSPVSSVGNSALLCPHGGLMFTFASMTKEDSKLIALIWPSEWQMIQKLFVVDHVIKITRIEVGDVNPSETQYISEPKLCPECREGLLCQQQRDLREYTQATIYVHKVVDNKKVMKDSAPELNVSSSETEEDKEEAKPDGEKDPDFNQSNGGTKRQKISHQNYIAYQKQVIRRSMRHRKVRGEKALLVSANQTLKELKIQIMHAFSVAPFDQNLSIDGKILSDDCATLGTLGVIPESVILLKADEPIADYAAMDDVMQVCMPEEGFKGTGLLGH
How it was run: as §1

[5] = target: T4, USP5 (UniProt P45974)
T4 sequence (whole entry): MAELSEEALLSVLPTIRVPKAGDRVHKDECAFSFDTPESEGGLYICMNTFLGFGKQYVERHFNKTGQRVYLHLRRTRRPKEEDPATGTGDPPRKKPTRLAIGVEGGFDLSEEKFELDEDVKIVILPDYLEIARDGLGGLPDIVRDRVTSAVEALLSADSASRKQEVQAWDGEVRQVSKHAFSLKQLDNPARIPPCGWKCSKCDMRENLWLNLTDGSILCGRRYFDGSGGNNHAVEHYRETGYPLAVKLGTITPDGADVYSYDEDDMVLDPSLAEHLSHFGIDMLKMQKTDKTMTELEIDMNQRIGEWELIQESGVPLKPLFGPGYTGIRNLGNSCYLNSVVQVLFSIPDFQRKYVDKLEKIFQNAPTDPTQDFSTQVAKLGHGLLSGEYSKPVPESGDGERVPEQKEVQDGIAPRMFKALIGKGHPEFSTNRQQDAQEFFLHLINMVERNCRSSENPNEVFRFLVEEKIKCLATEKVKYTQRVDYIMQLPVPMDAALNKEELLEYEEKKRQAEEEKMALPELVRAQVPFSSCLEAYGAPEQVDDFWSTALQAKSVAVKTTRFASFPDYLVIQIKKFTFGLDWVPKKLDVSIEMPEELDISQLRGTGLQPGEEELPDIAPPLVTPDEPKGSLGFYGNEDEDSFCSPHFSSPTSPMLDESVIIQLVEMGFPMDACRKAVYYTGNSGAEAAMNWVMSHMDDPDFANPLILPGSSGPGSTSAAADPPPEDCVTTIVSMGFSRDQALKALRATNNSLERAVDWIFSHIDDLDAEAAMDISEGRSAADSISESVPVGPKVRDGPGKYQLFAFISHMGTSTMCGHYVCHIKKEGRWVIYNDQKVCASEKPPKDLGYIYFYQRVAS
How it was run: as §1

[6] = target: USP54 (UniProt Q70EL1)
How it was run: as §1

[7] = target: USP7 (UniProt Q93009)
How it was run: as §1

[8] = target: T5, USP8 (UniProt P40818)
T5 sequence (whole entry): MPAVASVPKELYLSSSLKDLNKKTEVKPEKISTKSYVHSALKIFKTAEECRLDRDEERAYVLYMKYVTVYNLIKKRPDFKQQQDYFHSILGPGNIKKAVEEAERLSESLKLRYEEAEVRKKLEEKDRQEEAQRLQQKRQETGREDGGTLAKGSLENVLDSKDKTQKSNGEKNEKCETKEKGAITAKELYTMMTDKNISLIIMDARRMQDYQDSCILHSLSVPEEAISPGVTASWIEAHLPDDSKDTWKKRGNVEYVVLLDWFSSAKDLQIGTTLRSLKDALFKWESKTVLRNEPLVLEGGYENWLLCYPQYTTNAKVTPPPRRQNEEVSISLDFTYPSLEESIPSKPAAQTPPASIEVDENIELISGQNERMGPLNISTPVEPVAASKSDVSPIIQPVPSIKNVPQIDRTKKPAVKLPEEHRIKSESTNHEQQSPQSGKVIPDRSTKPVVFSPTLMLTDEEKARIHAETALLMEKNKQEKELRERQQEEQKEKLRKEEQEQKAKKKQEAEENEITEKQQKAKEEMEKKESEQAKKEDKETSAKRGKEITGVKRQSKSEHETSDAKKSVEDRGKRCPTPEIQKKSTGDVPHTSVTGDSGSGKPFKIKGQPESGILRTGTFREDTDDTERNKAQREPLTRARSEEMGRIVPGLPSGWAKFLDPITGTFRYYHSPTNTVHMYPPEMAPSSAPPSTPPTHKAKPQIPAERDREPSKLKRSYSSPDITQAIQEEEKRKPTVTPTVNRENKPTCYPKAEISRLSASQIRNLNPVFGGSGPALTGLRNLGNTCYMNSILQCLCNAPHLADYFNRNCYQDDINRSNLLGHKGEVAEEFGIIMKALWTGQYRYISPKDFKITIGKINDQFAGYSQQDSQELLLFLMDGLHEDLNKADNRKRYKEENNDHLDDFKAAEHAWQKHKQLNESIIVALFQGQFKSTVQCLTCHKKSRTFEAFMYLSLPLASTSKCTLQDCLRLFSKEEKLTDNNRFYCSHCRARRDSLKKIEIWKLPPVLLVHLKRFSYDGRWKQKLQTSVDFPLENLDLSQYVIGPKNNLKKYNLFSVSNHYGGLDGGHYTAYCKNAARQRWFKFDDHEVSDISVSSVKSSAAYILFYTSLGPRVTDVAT
How it was run: as §1

[9] = target: USP9X (UniProt Q93008)
How it was run: as §1

[10] = target: UniProt O00487
How it was run: as §1

Measured: log2 ratio of Biotin-Ahx-Ub-VS probe labelling

Chain of USP9X (Q93008 whole entry): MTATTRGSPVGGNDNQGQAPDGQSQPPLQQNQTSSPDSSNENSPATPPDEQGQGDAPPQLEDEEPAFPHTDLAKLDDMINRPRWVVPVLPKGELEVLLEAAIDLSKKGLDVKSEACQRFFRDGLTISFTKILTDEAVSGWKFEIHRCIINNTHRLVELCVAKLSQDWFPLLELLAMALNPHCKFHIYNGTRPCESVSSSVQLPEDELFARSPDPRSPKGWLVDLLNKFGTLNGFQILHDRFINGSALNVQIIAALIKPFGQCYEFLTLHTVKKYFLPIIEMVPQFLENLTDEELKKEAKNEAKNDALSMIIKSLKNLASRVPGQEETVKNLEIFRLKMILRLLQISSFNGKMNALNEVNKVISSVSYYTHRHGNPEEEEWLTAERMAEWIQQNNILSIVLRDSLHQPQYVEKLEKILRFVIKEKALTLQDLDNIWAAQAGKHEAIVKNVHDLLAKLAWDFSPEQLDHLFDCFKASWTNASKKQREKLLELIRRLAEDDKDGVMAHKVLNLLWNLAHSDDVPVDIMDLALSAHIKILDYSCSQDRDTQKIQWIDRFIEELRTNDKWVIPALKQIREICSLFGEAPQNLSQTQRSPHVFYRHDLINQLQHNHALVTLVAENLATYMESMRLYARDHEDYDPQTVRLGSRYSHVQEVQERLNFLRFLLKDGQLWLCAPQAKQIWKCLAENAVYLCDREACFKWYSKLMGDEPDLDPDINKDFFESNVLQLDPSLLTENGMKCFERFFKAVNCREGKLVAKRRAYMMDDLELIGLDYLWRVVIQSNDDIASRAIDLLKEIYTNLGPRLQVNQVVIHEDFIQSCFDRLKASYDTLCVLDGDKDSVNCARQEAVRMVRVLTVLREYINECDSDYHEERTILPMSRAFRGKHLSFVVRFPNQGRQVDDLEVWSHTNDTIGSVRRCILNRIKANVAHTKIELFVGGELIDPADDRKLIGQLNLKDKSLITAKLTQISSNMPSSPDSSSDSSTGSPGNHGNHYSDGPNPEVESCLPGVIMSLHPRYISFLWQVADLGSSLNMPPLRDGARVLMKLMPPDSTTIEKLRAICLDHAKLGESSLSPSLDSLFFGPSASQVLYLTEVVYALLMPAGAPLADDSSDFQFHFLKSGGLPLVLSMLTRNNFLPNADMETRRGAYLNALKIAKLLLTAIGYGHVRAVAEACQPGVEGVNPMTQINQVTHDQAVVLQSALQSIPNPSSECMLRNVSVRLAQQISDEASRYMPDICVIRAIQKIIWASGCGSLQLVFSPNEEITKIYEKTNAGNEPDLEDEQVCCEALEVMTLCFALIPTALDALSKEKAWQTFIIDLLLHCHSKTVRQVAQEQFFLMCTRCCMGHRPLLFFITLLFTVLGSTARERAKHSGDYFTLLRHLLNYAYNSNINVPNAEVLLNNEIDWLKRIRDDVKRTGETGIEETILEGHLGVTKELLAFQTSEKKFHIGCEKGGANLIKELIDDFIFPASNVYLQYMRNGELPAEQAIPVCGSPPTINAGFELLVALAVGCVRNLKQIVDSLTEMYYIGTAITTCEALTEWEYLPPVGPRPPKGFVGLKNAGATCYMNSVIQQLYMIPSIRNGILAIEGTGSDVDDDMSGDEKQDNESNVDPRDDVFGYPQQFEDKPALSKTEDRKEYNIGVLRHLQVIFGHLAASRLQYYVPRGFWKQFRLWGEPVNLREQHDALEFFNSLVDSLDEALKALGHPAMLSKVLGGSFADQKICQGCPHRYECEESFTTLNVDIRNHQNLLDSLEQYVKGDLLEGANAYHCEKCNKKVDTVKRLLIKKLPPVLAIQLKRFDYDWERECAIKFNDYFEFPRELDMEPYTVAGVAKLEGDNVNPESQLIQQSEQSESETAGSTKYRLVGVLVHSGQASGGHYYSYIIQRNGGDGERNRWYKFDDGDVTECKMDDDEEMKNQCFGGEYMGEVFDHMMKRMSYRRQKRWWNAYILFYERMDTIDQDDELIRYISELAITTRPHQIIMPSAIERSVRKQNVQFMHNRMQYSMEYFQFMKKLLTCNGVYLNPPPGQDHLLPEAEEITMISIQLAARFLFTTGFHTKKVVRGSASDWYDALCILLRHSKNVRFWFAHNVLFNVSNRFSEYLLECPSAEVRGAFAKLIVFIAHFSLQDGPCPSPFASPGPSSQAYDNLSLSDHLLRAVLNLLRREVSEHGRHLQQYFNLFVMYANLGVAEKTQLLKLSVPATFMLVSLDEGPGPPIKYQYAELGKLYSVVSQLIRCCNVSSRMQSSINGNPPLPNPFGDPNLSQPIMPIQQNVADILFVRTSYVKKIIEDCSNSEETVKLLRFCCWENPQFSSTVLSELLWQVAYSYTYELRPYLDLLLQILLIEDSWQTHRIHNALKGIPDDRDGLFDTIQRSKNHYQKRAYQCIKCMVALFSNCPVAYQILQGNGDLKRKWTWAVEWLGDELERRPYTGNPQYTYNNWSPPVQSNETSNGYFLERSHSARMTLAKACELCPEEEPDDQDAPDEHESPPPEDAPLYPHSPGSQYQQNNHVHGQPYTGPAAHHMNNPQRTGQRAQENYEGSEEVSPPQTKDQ
Chain of USP54 (Q70EL1 whole entry): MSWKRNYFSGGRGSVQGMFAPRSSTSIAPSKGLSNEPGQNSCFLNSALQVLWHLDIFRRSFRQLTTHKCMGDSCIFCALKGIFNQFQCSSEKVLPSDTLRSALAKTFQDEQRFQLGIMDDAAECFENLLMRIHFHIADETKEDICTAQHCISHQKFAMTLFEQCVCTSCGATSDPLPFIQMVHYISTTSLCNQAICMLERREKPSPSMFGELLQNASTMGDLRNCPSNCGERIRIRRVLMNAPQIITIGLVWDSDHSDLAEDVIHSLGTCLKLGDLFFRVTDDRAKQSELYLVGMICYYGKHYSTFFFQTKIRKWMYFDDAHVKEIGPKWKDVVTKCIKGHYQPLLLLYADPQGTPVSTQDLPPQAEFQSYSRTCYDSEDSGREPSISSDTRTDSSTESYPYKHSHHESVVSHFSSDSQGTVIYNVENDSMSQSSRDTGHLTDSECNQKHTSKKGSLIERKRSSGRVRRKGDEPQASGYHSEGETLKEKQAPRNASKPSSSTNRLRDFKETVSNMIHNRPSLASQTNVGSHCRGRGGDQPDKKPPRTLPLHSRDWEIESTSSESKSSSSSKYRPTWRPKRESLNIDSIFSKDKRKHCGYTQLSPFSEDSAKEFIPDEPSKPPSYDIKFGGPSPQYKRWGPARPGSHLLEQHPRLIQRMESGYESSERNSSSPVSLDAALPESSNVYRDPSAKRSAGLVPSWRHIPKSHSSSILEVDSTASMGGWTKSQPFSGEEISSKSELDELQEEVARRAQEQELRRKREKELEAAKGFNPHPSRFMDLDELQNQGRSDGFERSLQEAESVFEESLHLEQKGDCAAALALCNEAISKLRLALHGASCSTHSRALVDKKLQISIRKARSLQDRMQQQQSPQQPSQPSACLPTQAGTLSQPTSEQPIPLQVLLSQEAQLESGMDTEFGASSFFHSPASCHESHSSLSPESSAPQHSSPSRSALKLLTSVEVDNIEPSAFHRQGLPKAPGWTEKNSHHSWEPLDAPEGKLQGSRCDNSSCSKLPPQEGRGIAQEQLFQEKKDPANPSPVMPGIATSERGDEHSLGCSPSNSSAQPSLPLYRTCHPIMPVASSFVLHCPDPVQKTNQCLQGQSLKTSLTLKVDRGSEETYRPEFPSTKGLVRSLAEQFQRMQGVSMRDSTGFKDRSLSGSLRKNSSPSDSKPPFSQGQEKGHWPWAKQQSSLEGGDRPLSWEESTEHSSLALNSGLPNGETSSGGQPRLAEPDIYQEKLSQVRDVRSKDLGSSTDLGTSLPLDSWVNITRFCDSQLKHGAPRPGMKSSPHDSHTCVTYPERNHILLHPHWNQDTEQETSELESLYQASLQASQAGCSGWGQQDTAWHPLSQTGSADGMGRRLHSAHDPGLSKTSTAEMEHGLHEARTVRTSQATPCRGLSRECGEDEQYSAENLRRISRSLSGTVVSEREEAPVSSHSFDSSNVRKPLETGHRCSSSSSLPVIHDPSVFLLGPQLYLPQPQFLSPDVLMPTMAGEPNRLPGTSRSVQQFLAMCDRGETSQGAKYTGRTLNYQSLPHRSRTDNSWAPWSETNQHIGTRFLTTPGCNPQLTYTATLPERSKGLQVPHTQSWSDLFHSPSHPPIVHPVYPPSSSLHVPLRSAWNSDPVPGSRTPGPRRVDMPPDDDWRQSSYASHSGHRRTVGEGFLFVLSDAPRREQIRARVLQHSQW
Chain of USP46 (P62068 whole entry): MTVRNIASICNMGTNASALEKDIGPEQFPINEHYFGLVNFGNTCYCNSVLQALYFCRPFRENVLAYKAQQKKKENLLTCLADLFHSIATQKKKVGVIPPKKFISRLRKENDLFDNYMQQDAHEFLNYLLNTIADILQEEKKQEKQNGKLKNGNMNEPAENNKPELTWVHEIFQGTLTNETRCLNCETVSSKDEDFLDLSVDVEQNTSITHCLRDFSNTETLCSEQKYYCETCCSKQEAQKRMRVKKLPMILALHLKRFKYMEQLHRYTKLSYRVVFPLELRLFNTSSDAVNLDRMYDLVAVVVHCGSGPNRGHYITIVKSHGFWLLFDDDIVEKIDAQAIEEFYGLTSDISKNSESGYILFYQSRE
Chain of UniProt O00487 (O00487 whole entry): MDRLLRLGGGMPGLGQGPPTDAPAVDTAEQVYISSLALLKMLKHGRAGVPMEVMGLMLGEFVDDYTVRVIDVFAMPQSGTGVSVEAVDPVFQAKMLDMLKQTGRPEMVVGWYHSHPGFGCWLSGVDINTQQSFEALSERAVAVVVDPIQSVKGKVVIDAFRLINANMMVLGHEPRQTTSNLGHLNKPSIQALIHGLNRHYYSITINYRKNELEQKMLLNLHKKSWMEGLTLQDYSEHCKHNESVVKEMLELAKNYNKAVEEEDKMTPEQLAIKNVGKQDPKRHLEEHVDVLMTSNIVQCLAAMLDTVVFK

O=C(CCl)N1CCN(C(=O)Nc2ccccc2)CC1
inactive: [1] 0.532 | [2] -0.0442 | [3] -0.216 | [4] -0.158 | [5] 0.398 | [6] 0.404 | [7] -0.132 | [8] 0.0931 | [9] 0.0323 | [10] -0.0538
